AMA1 RON2 block – AMA1-RON2 (P. falciparum) interaction inhibition | AlphaScreen AMA1-biotinylated RON2 peptide binding | Potency, µM (series often up to 58.2 µM), most hits filed as inhibitors | 360,000 compounds, 0.2% hits | AID 720542; note: nearly all actives have a fitted effect of over 45% in size
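AMA1 (3D7) with his tag at 25 nM final met compounds first, then biotinylated RON2 peptide at 25 nM; detection used donor plus acceptor beads, 10 µg/mL apiece, read by AlphaScreen after 30 min at room temperature.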
Shiga toxin inh – blocks Shiga toxin action in Vero cells. AID 2315. inhibition, % at 38.7 µM. 290,000 compounds, 9.2% hits. Vero cells, Shiga toxin protein synthesis inhibition reporter; in the data active = inhibition mostly above about 28%, no sharp cut-off; inactive = mostly below about 43%
HCV inhibitor – inhibitors of hepatitis C virus infection; Potency, µM (titrated, usually from 41.8 µM), usual class: inhibitors; 340,000 compounds, 3.4% hits; Huh7.5.1 HCVcc-Cre infection, luciferase reporter, 44 h; AID 651820
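Cells seeded at 1,000/well and cultured 4 h, then compounds added followed by HCVcc-Cre virus (~0.5 moi). After 44 h further culture, luciferase substrate was added, plates held 15 min at room temperature, and luminescence read for 15 sec.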
Cycloheximide cs – affects cycloheximide protein synthesis inhibition readout, counter-screen | cell reporter, cycloheximide protein synthesis inhibition counterscreen | max response, % | 300,000 compounds, 12% hits | AID 2314; in the data active = max response mostly above about 13%, no sharp cut-off; inactive = mostly below about 14%; note: read at 38.3 µM for the half of the compounds with a filed dose
Pf growth 96h – P. falciparum growth inhibition at 96 hour, primary screen for plastid delayed-death inhibitors. P. falciparum luciferase reporter growth, 96 h. Potency, µM (series often up to 28.7 µM), most hits filed as inhibitors. 320,000 compounds, 6.9% hits. AID 504834
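Two-generation exposure (96 h) targets delayed-death phenotype. Reporter parasites carrying integrated firefly luciferase, in red cells at 2% hematocrit and 0.05% parasitemia final, kept at 37 C, 5% CO2; luminescence loss indicates inhibition.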
Pf growth 48h – P. falciparum growth inhibition at 48 hours (one generation). P. falciparum luciferase growth in erythrocytes, 48 h. Potency, µM (highest dose often 28.7 µM), hits mostly inhibitors. 310,000 compounds, 5.9% hits. AID 504832
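First compound was added to culture medium, then infected red cells at 0.1% parasitemia and 2% hematocrit (final). After incubation at 37 C under 5% CO2, luciferase detection reagent was dispensed and light output recorded.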
Hits are given with their value; – = inactive; ? = inconclusive; · = no result shown; ! = a repeat was not active; [ ] = dose if it differs, or a comment. A selection: hits, their analogues and other compounds. The true share with any hit is near 21%. Unless noted, calls come from the whole dose curve; as a rule, active = well fitted curve in the direction sought with a large enough effect; inconclusive = small, poorly fitted or top-dose-only effect, or another doubt; inactive = no such curve, though single readings can be large; an effect the other way counts as inactive or inconclusive.

SMILES | AMA1 RON2 block | Shiga toxin inh | HCV inhibitor | Cycloheximide cs | Pf growth 96h | Pf growth 48h
CCOC(=O)c1cc(-c2ccccc2)n(Cc2cc(CC)no2)n1 | – | · | – | · | – | –
CC(Sc1nnc(Cc2ccccc2)n1C)C(=O)NC1CC1 (stereo not drawn) | – | · | – | · | – | –
Cc1cc(Br)ccc1NC(=S)NCCc1ccccc1 | – | – | – | – | 12µM | –
CCOc1ccc(NS(=O)(=O)c2ccc(C(=O)N3CCCCCC3)cc2)cc1 | – | · | – | · | – | ?
CCOc1ccc(NC(=O)CN(C)C(=O)c2cccc(S(=O)(=O)N3CCN(C)CC3)c2)cc1OCC | – | · | – | · | · | ·
CC(C)C(C(=O)Nc1nccs1)c1ccc(Cl)cc1 (stereo not drawn) | – | – | ? | – | 9.3µM | ?
Cn1c(=O)c(=O)n(C)c2cc(N3CCCCC3)c(NS(=O)(=O)c3ccc([N+](=O)[O-])cc3)cc21 | – | – | – | – | – | –
CN(C)c1ccc(/C=C/c2ccncc2)cc1 | – | 68.0 | – | 32.0 | – | –
CCOC(=O)C1(Cc2cccc(Cl)c2)CCCN(C(=O)C(C)(C)C)C1 (stereo not drawn) | – | – | – | 27 | – | –
CCc1nc2ccc(C(=O)NCCc3ccccn3)cn2c1N(C)CCC(C)C | – | · | · | · | · | ·
CC(=O)CC(c1ccccc1)S(=O)(=O)c1ccc([N+](=O)[O-])cc1 (stereo not drawn) | – | – | – | – | – | –
O=C(Nc1ccccc1-c1nc2ccccc2[nH]1)c1ccc(N2C(=O)CCC2=O)cc1 | – | – | 10µM | – | ? | ?
N#Cc1c(N)n(CCOC(=O)c2cccc([N+](=O)[O-])c2)c2nc3ccccc3nc12 | – | – | – | – | 8.3µM | ?
CC(C)CN(C(=O)Cn1c(C(F)(F)F)nc2ccccc21)c1c(N)n(Cc2ccccc2)c(=O)[nH]c1=O | – | · | – | · | · | ·
C[N+]1(CC(O)COCC2COc3ccccc3O2)CCOCC1 (stereo not drawn) | – | – | – | – | – | –
CCOC(=O)c1ccc(Nc2nc(C(=O)OCC)nc3ccccc23)cc1 | – | – | ? | – | – | 9.28µM
Cc1ccc(NC(=O)CN(C)CC(=O)Nc2ccccc2-c2ccccc2)cc1 | – | – | ? | – | 13.1µM | ?
CCCCNC(=O)Nc1nnc(-c2ccc(OCC)cc2)o1 | – | – | – | – | · | ?
CCN(CC)CC(C)OC(=O)c1ccccc1Cl (stereo not drawn) | – | – | – | – | – | –
O=c1[nH]c(=S)n(C2CC2)c(O)c1C=NCc1ccc(F)cc1 | – | – | – | – | – | –
O=C(Nc1ccc(-c2nc3ccccc3[nH]2)cc1)c1cccc(N2C(=O)CCC2=O)c1 | –[2.32 µM] | – | – | – | – | –
COc1ccc(NC(=O)NCc2ccccn2)c(OC)c1 | – | – | – | – | – | –
CC(C)Oc1ccc(S(=O)(=O)N2CCCCC2)cc1NC(=O)CN1C(=O)NC(C)(C2CC2)C1=O (stereo not drawn) | – | · | ? | · | – | ?
Cc1ccc(C(=O)Nc2ccc(Cl)cn2)cc1S(=O)(=O)N1CCOCC1 | – | 60.5 | ? | 35.3 | – | –
COc1ccc(OCC(=O)Nc2ccc3c(c2)nc(CCN2CCC(C)CC2)n3C)cc1 | – | – | – | – | ? | ?
SMILES | AMA1 RON2 block | Shiga toxin inh | HCV inhibitor | Cycloheximide cs | Pf growth 96h | Pf growth 48h
Cc1ccc2nc(NC(=O)c3cc(-c4ccco4)nc4ccccc34)sc2c1 | – | – | ? | 24 | ? | –
Cc1ccc(NS(=O)(=O)c2ccc(C(=O)N3CCC3)cc2)cc1 | – | · | ? | · | – | ?
CCN(C(=O)CO/N=C/c1ccc(OC)cc1OC)c1c(N)n(Cc2ccccc2)c(=O)[nH]c1=O | – | · | ? | · | – | –
COc1ccc(-c2csc(NC(=O)CSCc3c(C)noc3C)n2)c(OC)c1 | ? | · | ? | · | 10µM | ?
C[C@H](CO)N1C[C@H](C)[C@H](CN(C)S(C)(=O)=O)OCc2cnnn2CCCC1=O | – | · | · | · | · | ·
Cc1cccc(CNC(=O)C2CCC(=O)N(CCc3cccc(F)c3)C2)n1 (stereo not drawn) | – | – | – | – | – | –
O=C(NC(=S)Nc1ccc(Br)cn1)c1cncc(Br)c1 | – | – | – | – | 13.1µM | –
O=C(CSCc1ccccc1)Nc1ccc(Cl)cn1 | – | – | – | – | · | –
CC(C)Oc1ccc(OCCNC2CCCC2)cc1 | – | 73.7 | – | – | · | –
O=C(CSc1nnc(-c2ccc(F)cc2)o1)Nc1ccc(S(=O)(=O)N2CCCC2)cc1 | – | – | – | 19.6 | – | ?
Cc1cccnc1NC(=S)NC(=O)c1cccs1 | – | 190.6 | – | 58.9 | – | –
CC(=O)C[C@H](O)CC(=O)[C@H]1OC(=O)CCCCCCc2ccccc21 | – | · | ? | · | · | ·
C1CCN(CCCNC2C3CC4CC(C3)CC2C4)C1 (stereo not drawn) | – | – | 2.51µM | – | ? | ?
CCOC(=O)C1(Cc2cccc(Cl)c2)CCCN(C(=O)c2ccnn2C)C1 (stereo not drawn) | – | 41 | – | 50 | – | –
O=C1CCC(C(=O)OCc2cc(=O)oc3ccc4ccccc4c23)=NN1 | – | – | – | – | – | –
O=[N+]([O-])/C=C/c1cn(Cc2ccc(Cl)cc2)c2ccccc12 | ? | – | ? | – | ? | 3.7µM
COc1ccc(OC)c(CNn2c(-c3ccccc3F)nc3ccccc3c2=O)c1 | – | – | – | – | – | ?
CN(C)c1ccc(C=C2SC(=S)NC2=O)cc1 | – | · | – | · | · | ·
O=C(CSc1ncn[nH]1)c1ccco1 | – | – | – | – | – | –
Cc1nc2ccccn2c1C(=O)N/N=C/c1ccc2c(c1)OCO2 | – | 88 | – | 59 | – | –
CCCS(=O)(=O)N1CCN(Cc2ccc(OCc3ccccc3)c(OC)c2)CC1 | – | · | 10µM | · | · | ·
Fc1ccc(Cn2nnnc2C(c2cccs2)N2CCN(C3CCCCC3)CC2)cc1 (stereo not drawn) | – | 55 | – | 14 | ? | ?
COc1ccccc1N1CCN(S(C)(=O)=O)CC1 | – | – | – | – | – | ·
CN(C)CCC=C1c2ccccc2CCc2ccccc21 | – | – | ? | – | ? | 15µM
CCOC(=O)CSc1nc(-c2ccccc2)ns1 | – | – | – | – | – | –
O=c1c2cc(N3CCOCC3)ccc2[nH]c(=S)n1Cc1ccco1 | ? | – | – | 10.8 | · | –
COc1ccc(N2CCN(C(=O)c3ccc(NS(=O)(=O)c4ccccc4)cc3)CC2)cc1 | – | – | – | 20 | – | ?
O=c1oc2ccccc2n1CCCOc1ccccc1 | – | 95 | – | 33 | 12µM | –
C=CCn1c(SCC(=O)c2c(N)n(CCC)c(=O)n(C)c2=O)nnc1-c1ccncc1 | – | – | – | – | ? | –
